# Measured values published in PubChem BioAssay AID2235 (The Scripps Research Institute Molecular Screening Center, 2010).
# Among all 320,000 compounds or so, about 2,800 (0.88%) were called active. The full list was thinned out, with actives kept by preference. Values without a mark were called inactive.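 Rule for the calls: active = inhibition above the mean inhibition of all tested compounds plus 3 SD, computed separately for each screening campaign (cut at about 15% in these data); inactive = the rest.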
# Molecular target: Serine/threonine-protein phosphatase PP1-alpha catalytic subunit (Homo sapiens) (UniProt P62136)
# Sequence (P62136 whole entry, looked up): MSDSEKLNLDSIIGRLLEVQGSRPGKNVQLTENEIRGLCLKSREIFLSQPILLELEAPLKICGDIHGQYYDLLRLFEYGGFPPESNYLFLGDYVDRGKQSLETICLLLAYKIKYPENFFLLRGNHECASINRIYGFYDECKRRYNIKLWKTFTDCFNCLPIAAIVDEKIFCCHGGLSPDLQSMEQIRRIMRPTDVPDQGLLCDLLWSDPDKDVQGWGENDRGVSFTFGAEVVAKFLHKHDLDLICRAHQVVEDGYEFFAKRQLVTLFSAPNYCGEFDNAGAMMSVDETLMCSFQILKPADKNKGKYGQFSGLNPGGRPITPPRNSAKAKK
# Assay: PP1-alpha phosphatase inhibitors, primary screen, counter-screen for PP5 inhibitor project, biochemical, fluorescence, OMFP substrate, single point (AID 2235)
# Details: purified PP1alpha, at 6.7 µM, hits give high values
row,Compound,inhibition
1,CCc1ccc(NC(=O)CSc2nnc(-c3cnccn3)n2Cc2ccco2)cc1,2.61%
2,C=CCN(CC=C)S(=O)(=O)c1ccc(C(=O)Nc2nc3c(s2)CCc2ccccc2-3)cc1,25.9% (active)
3,O=C(Nc1nnc(CCOCCOCCc2nnc(NC(=O)c3ccco3)s2)s1)c1ccco1,-2.12%
4,Cc1ccc(NC(=O)Nc2cccc(C(F)(F)F)c2)nc1,2.27%
5,CCOC(=O)COn1c(=O)c(-c2ccc(OCC)cc2)[n+]([O-])c2ccccc21,-1.29%
6,CCc1ccc(N(CC)c2ncnc3nc[nH]c23)cc1,2.16%
7,N#Cc1ccccc1S(=O)(=O)N1CCN(Cc2c(O)ccc3ccccc23)CC1,0.2%
8,CCCCCCCCCCOC(=O)Cn1c(COc2cccc(OC)c2)[n+](C)c2ccccc21,33% (active)
9,Cc1ccc(OCC(=O)NCCCNC(=O)c2ccco2)cc1C,2.4%
10,CCC(=O)NC(=Nc1nc2ccccc2s1)NC(=O)CC,-4.21%
11,O=C(Nc1nnc(-c2ccccc2)o1)c1cc(-c2cccs2)nc2ccccc12,34.7% (active)
12,C#CCOCCOCCOCCNc1nc(N2CCN(C(=O)CCCCCCCCCCNC(=O)[C@H](CCCCN)n3cc(C)nn3)CC2)nc(N2CCN(C(=O)CCCCCCCCCCNC(=O)[C@H](CO)n3cc(CCCSC)nn3)CC2)n1,64.8% (active)
13,CC(=O)Nc1cccc(C(=O)OCC(=O)Nc2nnc(-c3ccccc3)o2)c1,0.85%
14,OCCCN1c2ccccc2Nc2nnc(-c3ccccc3)cc21,21.4% (active)
15,CC(=O)c1cccc(NC(=O)COc2ccc(S(=O)(=O)N3CCOCC3)cc2)c1,-2.4%
16,Cc1ccccc1S(=O)(=O)N1[C@@H](c2cccc(Cl)c2)C(C(=O)O)=CC[C@H]1c1ccc(Cl)cc1,20.5% (active)
17,NS(=O)(=O)c1cccc(NC(=O)CN2CCCc3ccccc32)c1,-0.85%
18,COc1cc(C2C(C(=O)c3ccco3)=C(O)C(=O)N2c2cc(C)on2)ccc1OCc1ccccc1 (stereo unspecified),13.9%
19,COc1ccc(N(CC(=O)N/N=C/c2cccc3c2OCCO3)S(=O)(=O)c2ccc(NC(C)=O)cc2)cc1,4.91%
20,O=C(COC(=O)c1ccc(Oc2ccccc2)cc1)Nc1nnc(-c2ccccc2)o1,23.5% (active)
21,CCn1c(=O)c(C(=O)NCc2ccc3c(c2)OCO3)c(O)c2ccccc21,-4.95%
22,COc1ccc(/C=C2\SC(=O)N(CCC(=O)NC3CCS(=O)(=O)C3)C2=O)cc1 (stereo unspecified),-1.73%
23,Cc1ccc(C2Nc3cccc4cccc(c34)N2)cc1,1.42%

row,Compound,inhibition
1,CCN(CC(=O)Nc1cc(Cl)ccc1C)C(=O)CN1C(=O)NC2(CCCC2)C1=O,0.75%
2,O=C(CC1N=C2c3ccccc3N=C(SCc3ccccc3Cl)N2C1=O)NCc1ccco1 (stereo unspecified),1.15%
3,COc1ccc(OC(C)C(=O)Nc2cccnc2)cc1 (stereo unspecified),3%
4,CCOc1cc(-c2nc3cc(C)ccn3c2NCC2CCCO2)ccc1O (stereo unspecified),-2.03%
5,CS(=O)(=O)N(Cc1nc2sc3c(c2c(=O)[nH]1)CCCC3)C1CCCCC1,1.31%
6,NC(=O)c1ccsc1NC(=O)COC(=O)Cc1n[nH]c(=O)c2ccccc12,-0.46%
7,Brc1ccc(C2=CC(c3ccco3)n3ncnc3N2)cc1 (stereo unspecified),0.45%
8,COc1ccc(C(=NN)c2ccc(OC)cc2)cc1,-2.58%
9,CCOc1ccc(S(=O)(=O)NCc2ccc3c(c2)OCO3)cc1C,1.37%
10,O=C(CSc1nnnn1-c1ccc(O)cc1)N1N=C(c2ccc3ccccc3c2)CC1c1ccccc1 (stereo unspecified),-3.09%
11,CCN(CC)CCC(c1ccc2c(c1)OCO2)c1c(OC)cc(OC)c2c(-c3ccccc3)cc(=O)oc12 (stereo unspecified),1.96%
12,O=C(O)C(c1ccccc1)N1C(=O)/C(=C\c2ccc(-c3cccc(Cl)c3)o2)SC1=S (stereo unspecified),18.4% (active)
13,COc1ccc(NC(=O)c2cn(-c3ccccc3)nc2SC)cc1,0.29%
14,COc1c(F)c(F)c(-c2csc(N)n2)c(F)c1F,-1.76%
15,CC(C)(C)Nc1nc(-c2ccccn2)nc2ccccc12,18.4% (active)
16,O=C(NCc1ccc2c(c1)OCO2)c1cc(F)c(F)cc1Cl,2.6%
17,Cc1ccc(-c2nn(-c3ccccc3)cc2CN(Cc2ccccc2)C(=O)CCC(=O)O)o1,-2.67%
18,Cc1ccc(C(=O)NNC(=O)c2cccs2)cc1,3.43%
19,Cc1ccc(S(=O)(=O)CCC(=O)OCc2ccccc2)cc1,-6.27%
20,O=C(NCc1cccs1)c1cc(-c2ccccn2)nc2ccc(Br)cc12,0.34%
21,CC(C)Cn1c(N)c(C(=O)COC(=O)C2CCCN2C(=O)c2cccs2)c(=O)n(C)c1=O (stereo unspecified),3.85%
22,COc1ccc(C(C#N)Nc2ccc(C)cc2)cc1 (stereo unspecified),-2.92%
23,COc1ccc(C)cc1-n1nnnc1SCc1nc2ccccc2c(=O)[nH]1,9.72%
